Assay outcomes: PubChem BioAssay, National Center for Advancing Translational Sciences (NCATS)
Compounds with a hit are over-represented: about 10% of the library has one in this group of screens.
JMJD2A Tudor: qHTS Assay for Inhibitors of JMJD2A-Tudor Domain; AID 504339, 2011; AlphaScreen JMJD2A-Tudor / H3K4me3 peptide binding; hit rate 4.4% among 390,000; Lysine-specific demethylase 4A (Homo sapiens), O75164; Potency, µM (series often up to 114 µM), without a hit: at the top dose activity change, negative = inhibition, most hits filed as inhibitors; also: % is scaled to controls: 0 for no effect and ±100 for the full control effect; nearly all actives have a fitted effect of over 50% in size
G9a block: qHTS Assay for Inhibitors of Histone Lysine Methyltransferase G9a; Histone-lysine N-methyltransferase EHMT2 (Homo sapiens), Q96KQ7; G9a H3K9 monomethylation, AlphaScreen, 2 h; hit rate 8.8% among 350,000; Potency, µM (top dose mostly 102 µM), inactives show at the top dose activity, negative = inhibition, most hits filed as inhibitors; also: % is scaled to controls: 0 for no effect and ±100 for the full control effect; nearly all actives have a fitted effect of over 75% in size
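AlphaScreen detection with an anti-monomethyl H3K9 antibody quantified product after a 2 h room-temperature reaction containing 500 nM biotinylated H3K9 peptide, 20 µM SAM and 20 nM enzyme, which had been preincubated 15 min with compound.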
GLS inhibitor: qHTS for Inhibitors of Glutaminase (GLS) | Potency, µM (highest dose often 45.5 µM), without a hit: at the highest dose activity change, negative = inhibition, actives largely listed as inhibitors | GLS enzymatic activity, qHTS titration | Glutaminase kidney isoform, mitochondrial (Homo sapiens), O94925 | hit rate 0.21% among 410,000 | AID 624170, 2012; also: % is scaled to controls: 0 for no effect and ±100 for the full control effect
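Human kidney-isoform GLS in 45 mM KH2PO4 pH 8.2, 0.02% Tween-20, with compound, started with 1mM L-Glutamine (added stock). Glutamate oxidase/HRP/Amplex red coupled fluorescence read at start and after 30 min at RT.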
HP1b binding inh: HTS for Inhibitors of HP1-beta Chromodomain Interactions with Methylated Histone Tails. Chromobox protein homolog 1 (Homo sapiens), P83916. AlphaScreen HP1-beta / biotin-H3K9me3 peptide binding. Potency, µM (highest dose often 114 µM), inactives show at the top dose activity change, negative = inhibition, usual class: inhibitors. hit rate 0.56% among 390,000; also: nearly all actives have a fitted effect of over 70% in size
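Compound inhibition of the preformed complex between 50 nM HP1-beta and 50 nM biotinylated H3K9me3 peptide was read by AlphaScreen. Buffer was PBS pH 7.4 with 0.01% Tween-20. Incubations ran 30 min at room temperature, with 10 ug/mL donor/acceptor beads.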
BAZ2B inh: qHTS Assay for Inhibitors of BAZ2B | AlphaScreen BAZ2B-H3K14Ac peptide displacement | hit rate 4.4% among 360,000 | Bromodomain adjacent to zinc finger domain protein 2B (Homo sapiens), Q9UIF8 | AID 504333, 2011 | Potency, µM (titrated, usually from 114 µM), for the others: top-dose activity change, negative = inhibition, actives largely listed as inhibitors; also: % is scaled to controls: 0 for no effect and ±100 for the full control effect; nearly all actives have a fitted effect of over 60% in size
Target sequence (Q9UIF8 whole entry, looked up, the tested form may be a part): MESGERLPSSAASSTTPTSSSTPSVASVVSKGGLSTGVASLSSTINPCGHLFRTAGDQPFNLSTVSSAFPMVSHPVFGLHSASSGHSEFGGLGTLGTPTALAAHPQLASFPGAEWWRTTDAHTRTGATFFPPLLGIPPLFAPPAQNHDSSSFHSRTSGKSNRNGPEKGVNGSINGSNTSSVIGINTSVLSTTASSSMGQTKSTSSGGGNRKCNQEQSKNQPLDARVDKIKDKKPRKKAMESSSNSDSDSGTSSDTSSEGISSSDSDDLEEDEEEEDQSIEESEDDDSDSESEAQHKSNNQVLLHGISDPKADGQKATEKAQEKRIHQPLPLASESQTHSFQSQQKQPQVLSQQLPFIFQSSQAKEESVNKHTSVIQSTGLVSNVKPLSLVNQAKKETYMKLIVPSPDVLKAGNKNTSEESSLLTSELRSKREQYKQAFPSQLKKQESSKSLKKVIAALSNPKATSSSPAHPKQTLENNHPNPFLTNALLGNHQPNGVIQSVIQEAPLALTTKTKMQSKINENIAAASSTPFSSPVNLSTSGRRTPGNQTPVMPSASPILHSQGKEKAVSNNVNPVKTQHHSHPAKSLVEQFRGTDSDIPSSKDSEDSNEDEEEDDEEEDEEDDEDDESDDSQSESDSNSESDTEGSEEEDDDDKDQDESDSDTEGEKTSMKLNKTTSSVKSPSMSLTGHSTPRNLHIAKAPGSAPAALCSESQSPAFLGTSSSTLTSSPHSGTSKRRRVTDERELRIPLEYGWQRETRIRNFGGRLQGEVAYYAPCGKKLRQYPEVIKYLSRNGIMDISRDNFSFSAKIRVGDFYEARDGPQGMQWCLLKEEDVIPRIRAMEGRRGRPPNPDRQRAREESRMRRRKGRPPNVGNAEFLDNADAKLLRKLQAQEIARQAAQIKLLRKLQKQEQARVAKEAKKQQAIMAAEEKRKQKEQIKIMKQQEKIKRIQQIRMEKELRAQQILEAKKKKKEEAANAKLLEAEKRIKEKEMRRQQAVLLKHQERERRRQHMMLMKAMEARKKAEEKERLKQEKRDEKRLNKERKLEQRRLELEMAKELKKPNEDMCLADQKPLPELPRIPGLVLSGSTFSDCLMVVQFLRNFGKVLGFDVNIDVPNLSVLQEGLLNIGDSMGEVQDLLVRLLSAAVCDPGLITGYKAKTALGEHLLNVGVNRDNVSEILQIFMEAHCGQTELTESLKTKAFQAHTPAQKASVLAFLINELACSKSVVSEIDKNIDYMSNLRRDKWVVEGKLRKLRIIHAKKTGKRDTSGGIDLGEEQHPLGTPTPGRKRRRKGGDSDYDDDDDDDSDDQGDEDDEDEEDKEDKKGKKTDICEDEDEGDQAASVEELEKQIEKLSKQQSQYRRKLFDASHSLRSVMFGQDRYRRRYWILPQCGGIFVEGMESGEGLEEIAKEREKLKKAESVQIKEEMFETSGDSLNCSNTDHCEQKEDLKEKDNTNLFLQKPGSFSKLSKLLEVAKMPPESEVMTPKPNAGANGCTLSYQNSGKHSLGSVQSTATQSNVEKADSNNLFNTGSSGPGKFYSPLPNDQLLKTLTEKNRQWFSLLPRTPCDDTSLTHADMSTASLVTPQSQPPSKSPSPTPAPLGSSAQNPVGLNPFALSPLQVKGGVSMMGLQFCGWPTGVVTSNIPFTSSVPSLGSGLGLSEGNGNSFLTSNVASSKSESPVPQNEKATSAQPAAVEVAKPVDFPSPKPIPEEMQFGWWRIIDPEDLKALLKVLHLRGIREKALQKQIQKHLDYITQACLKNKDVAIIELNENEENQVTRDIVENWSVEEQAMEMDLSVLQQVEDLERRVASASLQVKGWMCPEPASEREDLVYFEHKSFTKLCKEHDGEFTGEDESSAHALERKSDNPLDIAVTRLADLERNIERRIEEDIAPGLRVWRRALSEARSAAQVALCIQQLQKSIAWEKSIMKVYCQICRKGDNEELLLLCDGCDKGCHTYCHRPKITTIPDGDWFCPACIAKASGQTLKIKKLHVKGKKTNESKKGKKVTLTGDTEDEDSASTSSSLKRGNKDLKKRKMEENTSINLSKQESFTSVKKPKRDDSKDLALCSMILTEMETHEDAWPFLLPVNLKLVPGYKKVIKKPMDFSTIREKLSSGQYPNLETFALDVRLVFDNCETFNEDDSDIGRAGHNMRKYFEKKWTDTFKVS
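AlphaScreen luminescence quantifies BAZ2B engagement of H3K14Ac peptide; the protein and biotinylated peptide are both at 50 nM final, buffer PBS pH 7.4 with 0.01% Tween-20, all steps at room temperature.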
* hit, by the source's call; ? = inconclusive; / = not tested or not shown; [ ] = dose if it differs, or a comment. Calls follow the shape of the dose curve; as a rule, active = well fitted curve in the direction sought with a large enough effect; inconclusive = small, poorly fitted or top-dose-only effect, or another doubt; inactive = no such curve, though single readings can be large; an effect the other way counts as inactive or inconclusive. Potency is read from the fitted curve at half-maximal effect.

SMILES	JMJD2A Tudor	G9a block	GLS inhibitor	HP1b binding inh	BAZ2B inh
Cc1cccc(Nc2ccccc2C(=O)OCC(=O)NCc2ccco2)c1C	45µM*	-12%[0.0925 µM]	12%	-15%	50µM*
Cc1ccc(S(=O)(=O)Nc2ccc(S(=O)(=O)N3CCOCC3)cc2)cc1[N+](=O)[O-]	-11%	14%	-21%	16%	4%
COc1cc(CNc2ccc(N3CCCC3)cc2)ccc1OCc1ccccc1F	11µM*	10µM*	2%	20µM*	25µM*
C=CCn1c(SCCN)nnc1-c1cccc(S(=O)(=O)N2CCOCC2)c1	14µM*	/	-1%	22%	/
COC(=O)c1ccccc1-n1cc2c(c1-c1cccc(C)c1)c(=O)n(C)c(=O)n2C	-24%	7.9µM*	-8%	16%	-13%
O=C(CN1C(=O)NC2(CCCC2)C1=O)N1CCN(S(=O)(=O)c2cc(Cl)ccc2Cl)CC1	-12%	16%[12.7 µM]	0%	3%	1%
COc1cccc(C(=O)N2c3nc(-c4ccco4)nn3C3(CCCCC3)[C@@H]3CCCC[C@@H]32)c1	-24%	18µM*	1%	22%	?
Cc1c(C(C)(C)C)c(C=S)n2ccccc12	50µM*	4µM*	3%	?	-38%
COc1ccc(OC)c(C2C(C(C)=O)=C(O)C(=O)N2CCN2CCOCC2)c1 (configuration not stated)	?	?	-2%	18%	13%
O=C(O)c1cc2c(cc1NC(=O)c1ccccc1C(F)(F)F)OCCCO2	-7%	1%	-15%	25%	-26%
CCC(=O)N1c2ccc(S(=O)(=O)CCC(=O)NCc3ccc4c(c3)OCO4)cc2CC1C (configuration not stated)	50µM*	12%[0.501 µM]	20%	-5%	-6%
Cc1ccc(OCC(O)CN2CCN(c3ccccc3)CC2)cc1 (configuration not stated)	-19%	19%	55%	10%	-7%
N#CC1(NC(=O)CSc2nnc(-c3ccccc3F)o2)CCCCC1	-9%	40µM*	0%	-21%	-1%
CCN1CCOC(=O)C1CC(=O)Nc1ccc(C(C)=O)cc1 (configuration not stated)	-3%	3.2µM*	0%	12%	?
O=C(Cn1nnc(-c2cccc(C(F)(F)F)c2)n1)NCc1ccc(F)cc1	-10%	-21%[59 µM]	1%	4%	-20%
Cc1ccc2oc(C(=O)N(Cc3ccc(N(C)C)cc3)CC3CCCO3)c(C)c2c1 (configuration not stated)	50µM*	28µM*	21%	?	11µM*
O=C(CN1C(=O)CCSc2ccccc21)Nc1ccc(C(F)(F)F)cc1	-9%	-31%[59 µM]	6%	19%	-3%
COc1ccc(N2CCN(C(c3cccs3)C(C)NC(=O)C(=O)N3CCCCC3)CC2)cc1 (configuration not stated)	-31%	50µM*	31%	1%	-35%
O=S(=O)(Nc1c(S(=O)(=O)c2ccccc2)c2nc3ccccc3nc2n1C1CCCCC1)c1ccccc1	11%	3%[59 µM]	-17%	68%	4%
CCN(CC)C(=O)CSc1nc(-c2ccccc2)cc(-c2ccc(OC)cc2)c1C#N	3%	-40%[59 µM]	4%	20%	1%
Nc1ccc2c(c1)OC1(CCCC1)O2	45µM*	35µM*	?	-39%	40µM*
COc1ccc(NC(=O)CSc2nc(-c3ccco3)nc3cc(=O)[nH]n23)cc1	-10%	2%[59 µM]	-27%	22%	79µM*
Cc1ccc(C(=O)C(C(=O)/C=C/c2ccccc2)=C2SCCCS2)cc1	?	7.1µM*	?	?	?
CC(C)=CCC[C@H](C)C[C@@H]1CC2=C(C(=O)OC(C)(C)O2)[C@@H](c2ccc(F)cc2)O1	/	/	0%	/	/
COc1ccccc1C(=O)Nc1cccc2cccnc12	35%	61%	0%	107%	32%
COc1ccc(N2CCN(C(CNC(=O)c3cccs3)c3ccco3)CC2)cc1 (configuration not stated)	?	45µM*	32%	?	?
CCc1ccccc1-n1nnnc1SCC(=O)Nc1ccc(N2CCN(C)CC2)cc1	10%	50µM*	45%	50%	?
O=C1CCC/C=C/C[C@H](CC(=O)N(CCO)Cc2ccccc2)C(=O)N[C@@H](Cc2ccccc2)CO1	-39%	/	2%	34%	/
